About 710 (1.3%) of roughly 56,000 compounds were called active. Many of the other results were omitted from the sample, so actives are more common in it than they were. Values without a mark were called inactive.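 How the source made its calls: active means inhibition above the mean inhibition of all tested compounds plus 3 SD (cut at about 28% in these data); inactive means the rest.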
Assay: Jurkat cell viability reduction – Jurkat E6.1, 60K MLSMR library, cytotoxicity control, primary screen (AID 463)
Details: Jurkat E6.1 viability, ATP luminescence, 48 h; at 4 µM; hits give high values

Which inhibition does the source give for `C=C(C)COc1ccc(-c2n[nH]c(C)c2-c2ccccc2)c(O)c1` here?
Its inhibition is 22.9%.

Which inhibition does the source give for `Cc1nc(CNS(=O)(=O)c2ccc(Oc3ccccc3)cc2)cs1` here?
Its inhibition is 35.6% (active).

With `CCN(CC)C(=O)CSc1nnc(-c2ccc(S(=O)(=O)NCc3ccccc3Cl)cc2)o1` as the compound, how does the inhibition read?
Its inhibition is -7.3%.

Which inhibition does the source give for `COc1ccc(-n2nnnc2SCC(=O)c2ccc(OC)c(OC)c2)cc1` here?
The inhibition was 7.1%.

With `Cc1oc(-c2ccccc2F)nc1CS(=O)(=O)CC(=O)NCCCN(C)C1CCCCC1` as the compound, how does the inhibition read?
The inhibition was 5%.

Which inhibition does the source give for `Cc1nn(CC(=O)Nc2ccc3c(c2)nc(CN2CCCCC2)n3C)c(=O)c2ccccc12` here?
Its inhibition is 1.4%.

Which inhibition does the source give for `CCOC(=O)C1=C(C)N=c2s/c(=C\C(=O)OC)c(=O)n2C1c1ccc(OC)cc1` (configuration not stated) here?
Its inhibition is 6%.

With `CCC(=O)Nc1ccc(C(=O)Nc2ccc3c(c2)C(=O)N(CC2CCCO2)C3=O)cc1` (configuration not stated) as the compound, how does the inhibition read?
The inhibition was -3.3%.

With `CC(=O)Oc1cccc(N2C(=O)C3CC=C(Cl)CC3C2=O)c1` (configuration not stated) as the compound, how does the inhibition read?
The inhibition was -1.4%.

Which inhibition does the source give for `Cc1cc(N(C)C)cc(C)[n+]1[O-]` here?
Its inhibition is -7.1%.

Which inhibition does the source give for `CCCCC(=O)Nc1ccc(C(=O)NCCCn2ccnc2)cc1` here?
Its inhibition is 57% (active).

With `CCOC(=O)C1=C(C)NC(C)=C(C(=O)OCC)C1C1=COCCO1` as the compound, how does the inhibition read?
Its inhibition is -5.9%.

With `O=C(Nc1nc(-c2ccc3c(c2)OCO3)cs1)c1ccncc1` as the compound, how does the inhibition read?
The inhibition was 44% (active).

Which inhibition does the source give for `COc1ccccc1N1CCN(C(=O)CN(Cc2ccc(Cl)cc2)S(C)(=O)=O)CC1` here?
The inhibition was 9.3%.

For `COc1ccc(OCC(=O)N2CCOCC2)cc1`, which inhibition is on record?
Its inhibition is -4.3%.

Which inhibition does the source give for `CC(=O)Oc1ccc2c(C)c(CC(C)O)c(=O)oc2c1` (configuration not stated) here?
The inhibition was -1.3%.

For `CC1COC2C(O1)N(S(C)(=O)=O)CCN2S(C)(=O)=O` (configuration not stated), which inhibition is on record?
Its inhibition is -1.8%.

With `CCOC(=O)c1c(-c2ccc(C)cc2C)csc1NC(=O)CSc1nnnn1C` as the compound, how does the inhibition read?
Its inhibition is 28.5% (active).

With `Cc1nnc(NC(=O)CSc2nccn2-c2cccc(C)c2C)s1` as the compound, how does the inhibition read?
Its inhibition is 71.5% (active).

With `Cn1c(NC(=O)c2ccc3c(c2)OCO3)cc(=O)n(C)c1=O` as the compound, how does the inhibition read?
The inhibition was -10.9%.

For `CCCc1[nH]nc2c1C(C1CC=CCC1)C(C#N)=C(N)O2` (configuration not stated), which inhibition is on record?
The inhibition was 5.6%.

For `COc1ccc(Br)cc1S(=O)(=O)N1CCN=C1C`, which inhibition is on record?
Its inhibition is 2.5%.

With `CCOc1cc(N2CCOCC2)c(OCC)cc1NC(=O)COc1cccc2cccnc12` as the compound, how does the inhibition read?
The inhibition was 37.5% (active).

With `Cc1ccc(OCC(=O)Nc2ccc(-c3nc4ncccc4o3)cc2)cc1` as the compound, how does the inhibition read?
The inhibition was -9.9%.

With `COCCn1c(SCC(=O)Nc2cc(Cl)ccc2OC)nc2c(c1=O)SC(C)C2` (configuration not stated) as the compound, how does the inhibition read?
Its inhibition is 6.8%.

With `Cc1oc(C)c(C(=O)NCCCC(=O)O)c1C(=O)NCCCC(=O)O` as the compound, how does the inhibition read?
Its inhibition is -3.9%.

For `CCOc1cccc(-n2nnnc2-c2ccc(OC)cc2)c1`, which inhibition is on record?
Its inhibition is 86.8% (active).

With `COc1ccccc1-n1c(CNC(=O)c2ccccc2)nnc1SCC(=O)Nc1nnc(C)s1` as the compound, how does the inhibition read?
Its inhibition is -6.1%.

Which inhibition does the source give for `Cc1cc(C)cc(N(CC(=O)Nc2c(C)n(C)n(-c3ccccc3)c2=O)S(C)(=O)=O)c1` here?
Its inhibition is -5.2%.

For `CC(Nc1nc(N2CCCC2)nc2ccccc12)c1ccccc1` (configuration not stated), which inhibition is on record?
Its inhibition is 4.2%.

For `CC(=O)Nc1ccc(S(=O)(=O)Nc2cccc(NC(=O)C(C)(C)C)c2)cc1`, which inhibition is on record?
Its inhibition is 7.9%.

For `COc1ccc(OC)c(N=Cc2c(O)[nH]c3ccccc23)c1`, which inhibition is on record?
Its inhibition is -1%.

For `Cc1ccc(-c2noc(CSc3nnnn3-c3ccccc3)n2)cc1`, which inhibition is on record?
Its inhibition is -2.2%.

For `O=C(O)c1ccc(F)c(S(=O)(=O)Nc2ccccc2)c1`, which inhibition is on record?
Its inhibition is 6.8%.

With `COc1ccccc1-n1nnnc1S(=O)(=O)Cc1ccc(Cl)cc1` as the compound, how does the inhibition read?
The inhibition was 53.4% (active).

With `O=C(c1ccccc1)c1cccn1CC(=O)N1CCN(c2ccc(F)cc2)CC1` as the compound, how does the inhibition read?
Its inhibition is -0.4%.

For `COc1ccc(C)c(Cn2c(-c3nonc3N)nc3ccccc32)c1`, which inhibition is on record?
The inhibition was 75.3% (active).

With `O=C1CCC(Cc2ccccc2)N1` (configuration not stated) as the compound, how does the inhibition read?
Its inhibition is 0.5%.

Which inhibition does the source give for `CNC(=O)CSc1nnnn1-c1ccc(C)cc1C` here?
Its inhibition is -4.9%.

Which inhibition does the source give for `O=c1c2ccccc2nc(CSc2nnnn2-c2ccccc2)n1-c1ccccc1` here?
The inhibition was -1.7%.

Which inhibition does the source give for `CCC(C)Sc1nnc(-c2c[nH]c3ccccc23)n1CCOC` (configuration not stated) here?
The inhibition was 6%.

With `Nc1nonc1-c1nc2ccccc2n1CCC(=O)O` as the compound, how does the inhibition read?
Its inhibition is 1.7%.

Which inhibition does the source give for `CCC(=NC1CC(C)(C)NC(C)(C)C1)C1=C(O)CC(C)(C)CC1=O` here?
Its inhibition is -4.2%.

With `CCc1nnc(NC(=O)C2CCCN2S(=O)(=O)c2ccccc2)s1` (configuration not stated) as the compound, how does the inhibition read?
The inhibition was 2.3%.

Which inhibition does the source give for `CC(C)Oc1ccc(C(=O)Nc2cc(=O)n(C)c(=O)n2C)cc1` here?
Its inhibition is 2.6%.

With `O=C(CSc1nc2c(cnn2-c2ccc(F)cc2)c(=O)[nH]1)N1CCCCCC1` as the compound, how does the inhibition read?
The inhibition was 2.5%.

With `Cn1c(=O)cc(SCC(=O)N2CCCC2)c2cc(Cl)ccc21` as the compound, how does the inhibition read?
The inhibition was 3.9%.

Reference: PubChem BioAssay AID463 (The Scripps Research Institute Molecular Screening Center, 2006)
